The source of these data is PubChem BioAssay AID926 (National Center for Advancing Translational Sciences (NCATS), 2007).

Test [1] in a line: qHTS Assay for Agonists of the Thyroid Stimulating Hormone Receptor. Conditions: HEK293-CNG-TSHR cells, membrane potential dye, cAMP; measured here: parental cells max response. The essentials: (§1)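 HEK 293 cells stably expressing TSHR and a modified CNG channel, with CNG-only parental cells as counterscreen, were preloaded 60 min at room temperature with membrane potential dye containing 100 uM RO 20-1724. Compound exposure was 30 min, and depolarization was read as fluorescence at 590 nm.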
In general terms: In qHTS, concentration-response curves come from the screen itself.

In test [2] the target is Thyrotropin receptor (Homo sapiens) (UniProt P16473). The test is described as above. Conditions: HEK293-CNG-TSHR cells (CNG channel as cAMP sensor), membrane potential dye, cAMP; series mostly up to 57.1 µM. The essentials:
as §1

Among all 73,000 compounds or so, about 350 (0.48%) were called active. Another 17% or so got no clear call; they are omitted. Calls follow the shape of the dose curve; as a rule, active = well fitted activation curve with a large enough effect in the main read-out, with a control signal flat (not every such curve was filed as active); inconclusive = small, poorly fitted or top-dose-only effect, or a change in a side signal; inactive = no such curve, though single readings can be large or run the other way; reference of the percent scale not stated here. What follows is part of a selection rich in actives, with near analogues and random picks from the rest.
Potency is read from the fitted curve at half-maximal effect.

Chain of Thyrotropin receptor (Homo sapiens) (P16473 whole entry, looked up): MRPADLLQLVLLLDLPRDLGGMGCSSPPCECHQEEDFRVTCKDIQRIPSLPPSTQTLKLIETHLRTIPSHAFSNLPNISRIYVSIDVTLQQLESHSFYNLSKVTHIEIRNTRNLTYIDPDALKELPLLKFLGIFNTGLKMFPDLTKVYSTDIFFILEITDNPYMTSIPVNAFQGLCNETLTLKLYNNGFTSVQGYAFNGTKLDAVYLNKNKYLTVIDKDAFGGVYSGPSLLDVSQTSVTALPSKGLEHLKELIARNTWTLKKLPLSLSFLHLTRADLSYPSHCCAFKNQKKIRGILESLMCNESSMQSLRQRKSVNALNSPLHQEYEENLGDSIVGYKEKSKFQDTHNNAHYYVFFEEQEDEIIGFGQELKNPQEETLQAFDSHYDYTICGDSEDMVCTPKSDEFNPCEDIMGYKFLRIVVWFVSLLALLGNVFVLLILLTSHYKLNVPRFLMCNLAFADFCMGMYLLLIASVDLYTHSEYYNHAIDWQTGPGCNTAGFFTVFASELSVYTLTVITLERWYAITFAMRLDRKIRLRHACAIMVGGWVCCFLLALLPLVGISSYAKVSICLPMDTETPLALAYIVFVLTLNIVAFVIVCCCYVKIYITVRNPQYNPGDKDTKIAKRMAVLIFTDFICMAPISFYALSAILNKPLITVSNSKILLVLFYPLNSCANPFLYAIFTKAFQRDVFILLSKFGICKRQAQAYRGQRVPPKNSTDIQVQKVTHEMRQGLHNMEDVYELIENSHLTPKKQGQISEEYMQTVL

Turning to `COc1ccc(OC)c(NC(=O)CC(Cc2ccccc2OC)C(=O)O)c1` (stereo not drawn), the activation in test [1] came to 9.66%. The Potency result in test [2] is “inactive”.
The matching figures for `CCCn1c(C)nc2c(NCCCCN(CC)CC)nc(C)nc21`: 4.8% and “inactive”.
On the same counts, the results for `O=C(COc1ccccc1)NCc1ccc2c(c1)OCO2` are 27.1% and “inactive”.
The matching figures for `Cc1ccc(NC(=O)N2CCC(C(=O)NCc3ccc(F)cc3)CC2)cc1`: -2.62% and “inactive”.
As for `Cn1cccc1C(=O)N1CCC[C@@]2(CCN(Cc3nccs3)C2)C1`, the activation in test [1] is 1.41%. In addition, the Potency result in test [2] is “inactive”.
On to `COc1ccc(C2SCCN2S(=O)(=O)c2ccccc2)cc1OC` (stereo not drawn), for which, in test [1], the activation was 15.1%. For the same compound, the Potency in test [2] is 31.6 µM (active).
Take `CC(=O)N1[C@H](C)C=C[C@]1(Cc1ccccc1)C(=O)NCc1ccccn1`: the activation in test [1] amounted to 7.85%. The Potency entry in test [2] is “inactive”.
On the same counts, the results for `O=C1OC(NC(=O)c2ccccc2)C(N2CCOCC2)=C1Cl` (stereo not drawn) are 4.11% and “inactive”.
For the compound `Cc1cc(C)cc(C#CC2C=CC(Oc3ccc(C4CCCC4)cc3)C(CO)O2)c1` (stereo not drawn), the activation was 16.7% in test [1] and 5.07% [at 11.4 µM] (inactive) in test [2].
`Cc1c(S(=O)(=O)O)ccc(N=Nc2c(O)c(C(=O)O)cc3ccccc23)c1Cl`: the results for the activation in test [1] and in test [2] were -23.8% and -9.34% [at 11.4 µM] (inactive), respectively.
As for `C[C@@H](c1ccccc1)N1C(=O)[C@H]2[C@H]3[C@H](O)[C@H](O)C/C(=N/OC[C@@H](O)COCc4ccco4)[C@@H]3CC[C@@H]2C1=O`, the values for the activation in test [1] and in test [2] were 5.7% and -3.6% [at 11.4 µM] (inactive), respectively.
Consider `Cc1cccc(NC(=O)CSC(N)=O)c1C`, for which, in test [1], the activation is -24.7%. In addition, the Potency result in test [2] is “inactive”.
The matching figures for `COC(=O)[C@@]1(Cc2ccc(F)cc2)[C@@H]2[C@@H](CC(=O)[C@H]2CC(=O)C(=O)N2CCCC2)CN1C(=O)c1ccccc1`: 18.8% and “inactive”.
Consider `CC(=O)Nc1cc2ccc(OC(C)=O)cc2oc1=O`, for which the activation in test [1] was determined as -10.5%. Further, the Potency result in test [2] was “inactive”.
Take `CN1CCCc2cc(C#N)c(=O)[nH]c21`: the results for the activation in test [1] and in test [2] were 7.1% and 4.78% [at 11.4 µM] (inactive), respectively.
Turning to `O=C(c1ccccc1)c1ccc2nc(N3CCCCC3)c3nncn3c2c1`, in test [1], the activation worked out at 3.47%. Moreover, in test [2], the Potency result is “inactive”.
Regarding `COC(=O)C(C(=O)OC)[C@@H]1CCCC(=O)C1`, the values for the activation in test [1] and in test [2] were 4.23% and -9.31% [at 11.4 µM] (inactive), respectively.
For `CC1(C)S[C@@H]2[C@@H](NC(=O)[C@@H](N)c3ccccc3)C(=O)N2[C@H]1C(=O)O`, in test [1], the activation was -1.13%. The Potency result in test [2] was “inactive”.
Regarding `CCCCNc1nc2c(c(=O)[nH]c(=O)n2C)n1CCOc1ccccc1`, the activation in test [1] is 0.873%. Also, in test [2], the Potency entry was “inactive”.
On the same counts, the results for `CC1CCN(C(=O)CSc2ccc3nnc(-c4cccc(F)c4)n3n2)CC1` are 0.67% and “inactive”.
Turning to `Cc1cccc(C(=O)O)c1[N+](=O)[O-]`, the activation in test [1] is 15%. The Potency result in test [2] is “inactive”.
`c1ccc(COc2nsnc2N2CCOCC2)cc1`: the activation in test [1] is 27.1%. Also, the Potency in test [2] is 31.6 µM (active).
For the compound `COc1ccc(/C=C/NC(=O)c2ccc(OC)cc2)cc1`, the results for the activation in test [1] and in test [2] were -3.02% and -7.55% [at 11.4 µM] (inactive), respectively.
`O=C(O)[C@@H](O)Cc1ccccn1`: the activation in test [1] was 4.67%; in test [2], -3.52% [at 11.4 µM] (inactive).
In the case of `CCC[C@@H]1C[C@@]1(CCC)C(NC(=O)c1ccc(-c2ccccc2)cc1)c1cccc(Cl)c1` (stereo partly drawn), the activation in test [1] was -2.94%. Further, the Potency entry in test [2] was “inactive”.
For `CN1CCN(c2ncc3nc(-c4ccc(Cl)cc4)c(=O)n(-c4ccccc4)c3n2)CC1`, the activation in test [1] was found to be -23%. In addition, the Potency result in test [2] was “inactive”.
Turning to `COc1ccc(S(=O)(=O)Nc2ccc(S(=O)(=O)N3CCCCC3)cc2)cc1OC`, the activation in test [1] came out at -4.42%. For the same compound, in test [2], the Potency entry was “inactive”.
The matching figures for `Cc1ccc2nc(-c3ccccc3)cc(C(=O)O)c2c1`: -5.12% and “inactive”.
The matching figures for `Nc1nonc1C(=O)NCCc1ccccc1`: -2.18% and “inactive”.
With `COc1ccc(C[C@H](N)C(=O)N[C@@H]2[C@H](O)[C@H](n3cnc4c(N(C)C)ncnc43)O[C@@H]2CO)cc1`, the activation in test [1] was -1.32%. For the same compound, the Potency entry in test [2] is “inactive”.
In the case of `CCNC(=S)NCC`, the activation in test [1] was -3.45%. In test [2], the Potency entry is “inactive”.
On to `c1ccc(-c2nnc3n2NC(c2ccc4c(c2)OCO4)S3)cc1` (stereo not drawn), for which the activation in test [1] worked out at 27.8%. Further, in test [2], the Potency is 25.1 µM (active).
On the same counts, the results for `COc1ccc(OC)c(Nc2nc(-c3ccc(O)c(O)c3)cs2)c1` are -4.42% and “inactive”.
On the same counts, the results for `CCC(C)n1[nH]c(=O)c2c(C)cc(C)nc21` (stereo not drawn) are 14.5% and “inactive”.
